Data published in PubChem BioAssay (NCI).
Compounds without any hit were thinned out: in the full panel of roughly 83,000, 20% have a hit.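 Testing used 96-well plates and a 48-hour single-concentration exposure. Example: -40 means 40% of the starting cells died.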 Activity calls are given as the source filed them. The calls were made as follows: active = growth percent below 10; inactive = the rest.

Experiments:
Assay in all cases: NCI-60 one-dose screen, 48 h (100 = growth as untreated, 0 = no growth, -100 = all killed)
Settings in all cases: 10 µM unless noted
HCT-15 colon = system: HCT-15 colon
HT29 colon = system: HT29 colon
SNB-75 CNS = system: SNB-75 CNS
SNB-19 CNS = system: SNB-19 CNS
U251 CNS = system: U251 CNS
PC-3 prostate = system: PC-3 prostate
SK-MEL-5 melanoma = system: SK-MEL-5 melanoma
UACC-62 melanoma = system: UACC-62 melanoma
LOX IMVI melanoma = system: LOX IMVI melanoma
SK-MEL-28 melanoma = system: SK-MEL-28 melanoma
SK-MEL-2 melanoma = system: SK-MEL-2 melanoma
EKVX NSCLC = system: EKVX NSCLC
SN12C renal = system: SN12C renal
UO-31 renal = system: UO-31 renal
TK-10 renal = system: TK-10 renal
ACHN renal = system: ACHN renal
CAKI-1 renal = system: CAKI-1 renal
A498 renal = system: A498 renal
MOLT-4 leukemia = system: MOLT-4 leukemia
CCRF-CEM leukemia = system: CCRF-CEM leukemia

Measured: growth

CN1c2ccccc2S(=O)(=O)n2c(SCC(=O)Nc3nc4ccc(F)cc4s3)nnc21
active: UO-31 renal -65.7%
inactive: HCT-15 colon 119% | HT29 colon 119% | SNB-75 CNS 90.7% | SNB-19 CNS 107% | U251 CNS 127% | PC-3 prostate 87.8% | SK-MEL-5 melanoma 87.2% | UACC-62 melanoma 96.5% | LOX IMVI melanoma 92.5% | SK-MEL-28 melanoma 127% | SK-MEL-2 melanoma 52.6% | EKVX NSCLC 102% | SN12C renal 104% | TK-10 renal 130% | ACHN renal 96.1% | CAKI-1 renal 97.3% | A498 renal 119% | MOLT-4 leukemia 81.9%

CC(=O)Nc1sc2c(c1-c1nc3ccccc3s1)CNC2
inactive: HCT-15 colon 11.3% | HT29 colon 15.7% | SNB-75 CNS 29.5% | SNB-19 CNS 26.8% | U251 CNS 27.3% | PC-3 prostate 21.7% | SK-MEL-5 melanoma 17.4% | UACC-62 melanoma 20.1% | SK-MEL-28 melanoma 34.2% | SK-MEL-2 melanoma 23.2% | EKVX NSCLC 30.6% | SN12C renal 27.9% | TK-10 renal 29% | CAKI-1 renal 23.8% | A498 renal 36.6% | MOLT-4 leukemia 10.4%
active: LOX IMVI melanoma 3.64% | UO-31 renal 6.46% | ACHN renal 9.91%

C=C1SC(=Nc2ccccc2Cl)N(C(=O)c2sc3ccccc3c2Cl)C1(C)C
inactive: HCT-15 colon 81.4% | HT29 colon 61.6% | SNB-75 CNS 42.6% | SNB-19 CNS 42.9% | U251 CNS 49.2% | PC-3 prostate 30.7% | SK-MEL-5 melanoma 66.7% | UACC-62 melanoma 60% | LOX IMVI melanoma 77.3% | SK-MEL-28 melanoma 113% | SK-MEL-2 melanoma 151% | EKVX NSCLC 54.4% | SN12C renal 78.9% | UO-31 renal 107% | TK-10 renal 107% | ACHN renal 46.1% | CAKI-1 renal 49% | A498 renal 90.5% | MOLT-4 leukemia 20.3%

COc1cc(O)c2c(=O)c3c(CC=C(C)C)cc(OC)c(O)c3oc2c1
active: SNB-75 CNS 5.63% | U251 CNS 9.71%
inactive: HCT-15 colon 29.6% | HT29 colon 71.4% | SNB-19 CNS 27.2% | PC-3 prostate 73.9% | SK-MEL-5 melanoma 52.9% | UACC-62 melanoma 17% | LOX IMVI melanoma 40.3% | SK-MEL-28 melanoma 63% | SK-MEL-2 melanoma 29.1% | EKVX NSCLC 53.7% | SN12C renal 40.2% | UO-31 renal 43.7% | TK-10 renal 66.6% | CAKI-1 renal 44% | A498 renal 31.1% | CCRF-CEM leukemia 16.5% | MOLT-4 leukemia 25.6%

CCOC(=O)C/C(=N\Nc1cc(=O)[nH]c2ccc(OC)cc12)C(=O)OCC
inactive: HCT-15 colon 99.7% | HT29 colon 110% | SNB-75 CNS 94.6% | SNB-19 CNS 100% | U251 CNS 106% | PC-3 prostate 89% | SK-MEL-5 melanoma 99.7% | UACC-62 melanoma 90.4% | LOX IMVI melanoma 96.6% | SK-MEL-28 melanoma 99.6% | SK-MEL-2 melanoma 117% | EKVX NSCLC 100% | SN12C renal 99.5% | UO-31 renal 78.1% | TK-10 renal 114% | ACHN renal 98.8% | CAKI-1 renal 91.9% | A498 renal 106% | MOLT-4 leukemia 26.1%

COc1ccc(C(c2cc(OC)c(OC)c(OC)c2)N2CCCCC2)cc1 (configuration not stated)
inactive: HCT-15 colon 20.6% | SNB-75 CNS 26.6% | SNB-19 CNS 30.4% | U251 CNS 26.1% | PC-3 prostate 25.1% | SK-MEL-5 melanoma 29.5% | UACC-62 melanoma 18.2% | LOX IMVI melanoma 36.3% | SK-MEL-28 melanoma 47.2% | SK-MEL-2 melanoma 22% | EKVX NSCLC 59.1% | SN12C renal 54.3% | UO-31 renal 48.8% | TK-10 renal 57.6% | ACHN renal 50.9% | CAKI-1 renal 29.2% | MOLT-4 leukemia 31.5%
active: HT29 colon 7.93% | A498 renal 7.32%

Oc1c(I)cc(I)cc1CN(Cc1ccccn1)Cc1ccccn1
active: U251 CNS 7% | SK-MEL-5 melanoma -33.5% | UACC-62 melanoma 3.88% | LOX IMVI melanoma 7.25% | UO-31 renal -19.2% | TK-10 renal 8.19% | CAKI-1 renal 0.0911% | CCRF-CEM leukemia 9.21% | MOLT-4 leukemia 5.38%
inactive: HCT-15 colon 21.3% | HT29 colon 25.5% | SNB-75 CNS 30% | SNB-19 CNS 22.3% | PC-3 prostate 28% | SK-MEL-28 melanoma 28.5% | SK-MEL-2 melanoma 21.6% | EKVX NSCLC 13% | SN12C renal 27.3% | A498 renal 22.3%

CCOC(=O)c1[nH]cc2c1CCc1sc(Nc3ccccn3)nc1-2
inactive: HCT-15 colon 67.2% | HT29 colon 77% | SNB-75 CNS 82.2% | SNB-19 CNS 85.2% | U251 CNS 69% | PC-3 prostate 56.7% | SK-MEL-5 melanoma 63.5% | UACC-62 melanoma 86.5% | LOX IMVI melanoma 81.7% | SK-MEL-28 melanoma 103% | SK-MEL-2 melanoma 84.8% | EKVX NSCLC 58.4% | SN12C renal 91.8% | UO-31 renal 70.2% | TK-10 renal 116% | ACHN renal 76.6% | CAKI-1 renal 82.3% | A498 renal 62.2% | MOLT-4 leukemia 55.2%
